Inconclusive results are not listed. The source made the active and inactive calls. Rule for the calls: active = hit-call score of the fitted dose curve at least 0.9, where 1 is the maximum; inconclusive = response in the unintended direction; inactive = score below 0.9.
Assays:
[1] = ACEA_AR_agonist_AUC_viability: ACEA Biosciences xCELLigence Real-Time Cell Analysis on Androgen Receptor Agonism for Viability (AID 2283775);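 for AC50: viability read 80 hours after compound addition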
In short: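 Read-out is area under the impedance curve at 80 h post-dose in 22Rv1 cells, with DMSO as baseline and signal loss taken as reduced viability. Compounds ran in duplicate from 100 uM final.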

[2] = ACEA_AR_antagonist_AUC_viability: ACEA Biosciences xCELLigence Real-Time Cell Analysis on Androgen Receptor Antagonism for Viability (AID 2283776);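 note: 22Rv1 human prostate cancer cells growing on impedance electrode plates; area under impedance growth curve at 80 h after dosing as viability; hits lower the growth signal relative to DMSO meaning cytotoxicity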
In short: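 22Rv1 prostate cells, continuous dosing up to 100 uM final (0.5% DMSO max), duplicate plates. Growth measured by impedance; AUC at 80 h, loss of signal vs DMSO.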

[3] = ACEA_ER_AUC_viability: ACEA Biosciences xCELLigence Real-Time Cell Analysis on Estrogen Receptor Agonism for Viability (AID 2283782);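 note: continuous compound exposure with impedance area under curve over 80 h; hit means loss of impedance signal meaning reduced cell growth or viability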
In short: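 T-47D human breast cells in phenol red-free RPMI1640 with 10% charcoal-stripped FBS were dosed with an 8-point 1:4 dilution series from 100 uM top final concentration, in duplicate. Impedance-based growth was followed for 80 h; AUC analysed versus DMSO.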

AR (gene 367) [4] = biological target: AR (gene 367) (UniProt P10275); assay: ACEA_AR_agonist_80hr: ACEA Biosciences xCELLigence Real-Time Cell Analysis on Androgen Receptor Agonism for Proliferation (AID 2283783);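 note: hits increase impedance growth signal above DMSO baseline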
In short: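 22Rv1 human prostate cancer cells were seeded after preconditioning in assay medium and monitored overnight, then dosed in an eight-point 1:4 dilution series from 100 uM (≤0.5% DMSO). Impedance-based growth was read at 80 h, gain-of-signal versus DMSO.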

AR (gene 367) [5] = biological target: AR (gene 367) (UniProt P10275); assay: ACEA_AR_antagonist_80hr: ACEA Biosciences xCELLigence Real-Time Cell Analysis on Androgen Receptor Antagonism for Proliferation (AID 2283787);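 note: hits lower the impedance growth signal relative to DMSO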
In short: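 Impedance readout (RT-CES), 80 h post-dose; loss-of-signal vs DMSO baseline. 22Rv1 cells in assay medium. Compounds: 8-pt 1:4 series, max 100 uM final, up to 0.5% DMSO; n = 2.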

[6] = STM_H9_NormalizedViability: Cytotoxicity Assessment at 120 hours in the Stemina devTOX quickPredict H9 human embryonic stem cell (hESC)-based Assay (AID 2283784)
In short: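 Undifferentiated H9 hESCs kept pluripotent were exposed to compound, with media and chemical replaced every 24h. CellTiter-Fluor protease-substrate fluorescence was background-corrected and normalized per plate to the 0.1% DMSO vehicle; signal loss indicates reduced viability.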

Sequence of AR (gene 367) (P10275 whole entry, looked up): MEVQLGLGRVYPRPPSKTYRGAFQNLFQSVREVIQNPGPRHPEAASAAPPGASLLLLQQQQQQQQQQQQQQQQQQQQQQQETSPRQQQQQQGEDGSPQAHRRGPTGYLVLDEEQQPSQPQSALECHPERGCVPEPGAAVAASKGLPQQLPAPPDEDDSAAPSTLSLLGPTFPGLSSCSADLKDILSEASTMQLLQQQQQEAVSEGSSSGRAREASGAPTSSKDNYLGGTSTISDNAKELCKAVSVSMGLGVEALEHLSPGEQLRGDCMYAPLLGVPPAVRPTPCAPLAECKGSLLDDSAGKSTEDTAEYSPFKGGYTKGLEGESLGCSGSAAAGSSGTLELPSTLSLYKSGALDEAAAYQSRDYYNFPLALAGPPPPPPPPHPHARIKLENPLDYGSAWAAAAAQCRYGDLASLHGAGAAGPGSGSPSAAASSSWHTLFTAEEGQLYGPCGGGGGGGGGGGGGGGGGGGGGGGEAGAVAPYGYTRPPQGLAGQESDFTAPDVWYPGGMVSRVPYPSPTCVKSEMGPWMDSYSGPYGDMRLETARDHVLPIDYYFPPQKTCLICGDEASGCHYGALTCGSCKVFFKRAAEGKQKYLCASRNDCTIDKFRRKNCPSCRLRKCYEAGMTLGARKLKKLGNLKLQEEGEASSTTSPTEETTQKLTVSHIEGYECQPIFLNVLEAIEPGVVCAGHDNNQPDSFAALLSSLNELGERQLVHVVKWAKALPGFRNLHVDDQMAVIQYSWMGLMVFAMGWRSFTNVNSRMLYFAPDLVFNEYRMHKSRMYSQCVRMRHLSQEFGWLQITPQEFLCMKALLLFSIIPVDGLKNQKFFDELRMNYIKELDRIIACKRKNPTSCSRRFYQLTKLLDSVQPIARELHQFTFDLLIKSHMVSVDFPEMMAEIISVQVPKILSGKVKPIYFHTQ

Compound: O=C(O)CO
- outcome [1]: inactive
- outcome [2]: inactive

Compound: CCCCCCCCCCCCCCO
- AC50 [1]: 50 µM (active)
- AC50 [2]: 50 µM (active)

Compound: COc1cc(C(C)C)c2c(c1)S(=O)(=O)N(COc1cc(=O)n3cccc(OCCN4CCCCC4)c3n1)C2=O
- AC50 [1]: 22.3 µM (active)
- AC50 [2]: 16.8 µM (active)
- AC50 [3]: 17.4 µM (active)
- outcome (AR (gene 367) [4]): inactive
- AC50 (AR (gene 367) [5]): 18 µM (active)

Compound: OCC(CO)(CO)CO
- outcome [1]: inactive

Compound: CCc1ccc(O)c(C(C)(C)C)c1
- AC50 [1]: 66.1 µM (active)
- AC50 [2]: 70.5 µM (active)
- AC50 [3]: 25.5 µM (active)

Compound: CCCCCCCCCCCCCCCCOS(=O)(=O)O
- AC50 [1]: 38.3 µM (active)
- AC50 [2]: 43.8 µM (active)
- outcome [3]: inactive
- outcome (AR (gene 367) [4]): inactive
- AC50 (AR (gene 367) [5]): 46.2 µM (active)

Compound: c1ccc2cc3ccccc3cc2c1
- outcome [1]: inactive
- outcome [2]: inactive

Compound: Cc1ncc([C@@H](CCCCCCc2ccc3c(n2)NCCC3)CC(=O)O)cn1
- AC50 [1]: 0.00386 µM (active)
- AC50 [2]: 0.00579 µM (active)
- AC50 [3]: 0.00382 µM (active)
- outcome [6]: inactive

Compound: CC(C)CCCCCCOC(=O)C1CCCCC1C(=O)OCCCCCCC(C)C (centres undefined)
- outcome [1]: inactive

Compound: Cc1nccn1-c1ccc(Sc2cccc(C3(C(N)=O)CCOCC3)c2)cc1
- AC50 [1]: 25.5 µM (active)
- AC50 [2]: 24 µM (active)

Compound: OC(CCl)CCl
- outcome [1]: inactive
- outcome [2]: inactive

Compound: OC[C@H]1O[C@@H]2O[C@H]3[C@H](O)[C@@H](O)[C@@H](O[C@H]4[C@H](O)[C@@H](O)[C@@H](O[C@H]5[C@H](O)[C@@H](O)[C@@H](O[C@H]6[C@H](O)[C@@H](O)[C@@H](O[C@H]7[C@H](O)[C@@H](O)[C@@H](O[C@H]1[C@H](O)[C@H]2O)O[C@@H]7CO)O[C@@H]6CO)O[C@@H]5CO)O[C@@H]4CO)O[C@@H]3CO
- outcome [1]: inactive
- outcome [2]: inactive
- outcome [3]: inactive

Compound: CCCCCCCCN(C)C
- outcome [1]: inactive
- outcome [2]: inactive

Compound: CCOc1ccc2[nH]cc(C(=O)NCc3ccccc3)c(=O)c2n1
- AC50 [1]: 26.1 µM (active)
- AC50 [2]: 35.9 µM (active)

Compound: c1ccc(C(O[C@@H]2CCCN(CCc3ccc4c(c3)OCO4)C2)c2ccccc2)cc1
- AC50 [1]: 41.3 µM (active)
- AC50 [2]: 58.3 µM (active)

Compound: CNC(C)=O
- outcome [1]: inactive
- outcome [2]: inactive

Compound: O=C(O)[C@H](O)[C@@H](O)C(=O)O
- outcome [1]: inactive
- outcome [2]: inactive

Compound: CCCOc1ccc(S(=O)(=O)N2CCN(CC)CC2)cc1-c1nc2c(CC)n(Cc3ccccn3)nc2c(=O)[nH]1
- outcome [1]: inactive
- outcome [2]: inactive

Compound: O=S(=O)(O)c1ccc(N=Nc2c(O)ccc3cc(S(=O)(=O)O)ccc23)cc1
- outcome [1]: inactive

Compound: COc1cc2c(c(OC)c1OC)-c1ccc(OC)c(=O)cc1[C@@H](NC(C)=O)CC2
- AC50 [1]: 0.00303 µM (active)
- AC50 [2]: 0.00231 µM (active)
- AC50 [3]: 0.00238 µM (active)
- outcome (AR (gene 367) [4]): inactive
- AC50 [6]: 0.0165 µM (active)
- AC50 (AR (gene 367) [5]): 0.00409 µM (active)

Compound: c1ccc2ncccc2c1
- outcome [1]: inactive
- outcome [2]: inactive

Compound: CCCc1ccccc1
- outcome [1]: inactive
- outcome [2]: inactive
- outcome [3]: inactive

Compound: CCCCCCCC/C=C\CCCCCCCC(=O)OC[C@@H](O)[C@H]1OC[C@H](O)[C@H]1O
- outcome [1]: inactive

Compound: O=C(NO)C1(NS(=O)(=O)c2ccc(Oc3ccc(F)cc3)cc2)CCOCC1
- AC50 [1]: 38.5 µM (active)
- AC50 [2]: 50 µM (active)

Compound: CCn1nc(C)c2c1C(=O)NCC(c1ccc(O)cc1)=N2
- AC50 [1]: 25.8 µM (active)
- AC50 [2]: 15.1 µM (active)

Compound: CC(=O)c1ccccc1
- outcome [1]: inactive
- outcome [2]: inactive

Compound: O=S1(=O)CCCO1
- outcome [1]: inactive
- outcome [2]: inactive
- outcome [6]: inactive

Compound: CCCCCCCCCC
- outcome [3]: inactive
- outcome [6]: inactive

Compound: CCCCOC(=O)c1ccccc1
- outcome (AR (gene 367) [4]): inactive

Compound: O=C1CN(N=Cc2ccc([N+](=O)[O-])o2)C(=O)N1
- AC50 [6]: 3.4 µM (active)

Compound: NC(=O)NN=Cc1ccc([N+](=O)[O-])o1
- outcome [3]: inactive

Compound: FC(F)(F)COC(OCC(F)(F)F)OCC(F)(F)F
- outcome [3]: inactive

Compound: OCCC(F)(F)C(F)(F)C(F)(F)C(F)(F)F
- outcome [3]: inactive

Compound: FC(F)=C(F)C(F)(F)C(F)(F)C(F)(F)C(F)(F)C(F)(F)C(F)(F)F
- outcome [3]: inactive

Compound: Nc1ccn([C@@H]2O[C@H](CO)[C@@H](O)[C@@H]2O)c(=O)n1
- AC50 [1]: 1.22 µM (active)
- AC50 [2]: 0.88 µM (active)
- AC50 [6]: 0.27 µM (active)

Compound: Cn1cc[nH]c1=S
- outcome [2]: inactive
- outcome [3]: inactive
- outcome [6]: inactive

Compound: CCCC(CCC)C(=O)O
- outcome [1]: inactive
- AC50 [2]: 50 µM (active)
- AC50 [6]: 340 µM (active)

Compound: OCc1ccccc1
- outcome [1]: inactive
- outcome [2]: inactive
- outcome (AR (gene 367) [5]): inactive

Compound: OCCOCCOCCO
- outcome [2]: inactive
- outcome (AR (gene 367) [4]): inactive
- outcome (AR (gene 367) [5]): inactive

Compound: CCCCCCOC(=O)CC(CC(=O)OCCCCCC)(OC(=O)CCC)C(=O)OCCCCCC
- outcome [1]: inactive
- outcome [2]: inactive
- outcome (AR (gene 367) [4]): inactive
- outcome (AR (gene 367) [5]): inactive

Compound: O=S(=O)(O)CCC(F)(F)C(F)(F)C(F)(F)C(F)(F)C(F)(F)C(F)(F)F
- outcome [3]: inactive
